Inconclusive results are not listed. Activity calls are given as the source filed them. Calls come from the whole dose curve; as a rule, active = well fitted cell-killing curve with a large enough effect; inconclusive = small, poorly fitted or top-dose-only effect, or effect the other way; inactive = no such curve, though single readings can be large or run the other way.
Assay: qHTS of pediatric cancer cell lines to identify multiple opportunities for drug repurposing: Confirmatory screen for Saos-2 cells (AID 1347127); note: nearly all actives have a fitted effect of over 60% in size
Details: Saos-2 osteosarcoma cell viability; series mostly up to 45.9 µM; activity change, negative = cytotoxic: at the top concentration
Source text: Drug repurposing or repositioning has been offered as a strategy for drug development in oncology programs. This approach has special potential for childhood cancers and other rare or orphan diseases, where the expected return on new drug development has been a disincentive to pharmaceuticals.
In this project we exploit the poly-pharmacology of drugs to discover new indications via phenotypic screening of a panel of 19 well-characterized cell lines derived from solid tumors seen in children and adolescents. The goal is to identify approved drugs with previously unrecognized anticancer properties that has the potential to reveal new mechanisms and biological processes involved in carcinogenesis or drug resistance. We employed a titration-based paradigm (quantitative high-throughput screening or qHTS), where all compounds were tested at multiple concentrations for their effect on cell viability. Concentration-response curves (CRCs) were derived directly from the primary screen, and both potency and efficacy values were used to identify compounds with robust bioactivity profiles. We screened the NIH Chemical Genomics Center (NCGC) Pharmaceutical Collection (NPC) and Mechanism Interrogation Plate (MIPE) small molecule collections of approved and investigational compounds against these cell lines; and measured metabolically active cells after 48 hours of compound treatment as a proxy for cell viability.
Assay Submitter: Nathalia J. Martinez, National Center for Advancing Translational Sciences, National Institutes of Health, Rockville, MD, USA; email: natalia.martinez@nih.gov
[1] Shen, M et al. Quantitative high-throughput phenotypic screening of pediatric cancer cell lines identifies multiple opportunities for drug repurposing. Oncotarget 2017 Dec 19;9(4):4758-4772. PMID 29435139.
The cells were obtained from University of North Carolina (UNC), Pediatric Preclinical Testing Program (PPT), and Coriell Institute (CI).
qHTS cell viability assay:
Cells were assayed in growth media at a density of 500-1,000 cells/well. Five microliters of cells were dispensed into 1,536-well, white, solid-bottom, TC-treated plates (Greiner Bio One) using a multidrop dispenser and incubated at 37 degrees C, 5% CO2, under a humidified atmosphere for 5 hours. Twenty-three nanoliters of compounds and controls (neutral control DMSO or positive control bortezomib at final concentration of 2.3 µM) were subsequently transferred by Kalypsys pintool. For primary screens, the MIPE collection was tested at 11-point dilutions (final concentrations range from 0.78 nM to 46 µM) and the NPC collection at 8-point dilutions (final concentrations range from 0.59 nM to 46 µM). Compounds tested in follow-up screens were assayed at 11-point dilutions. Cells were incubated for 48 hours, followed by addition of 3 µL of CellTiter-Glo (Promega). After a 15 min incubation at room temperature, samples were analyzed for luminescence intensity using a ViewLux High-throughput CCD imager equipped with clear filters.
Potency is the fitted concentration of half-maximal effect.

SMILES	Potency	activity change, negative = cytotoxic	outcome
C=CC(=O)Nc1cccc(Sc2nc(Nc3ccc(N4CCN(C)CC4)cc3)ncc2Cl)c1	16500 nM (active)	–	–
CC(C)CN(C[C@H](O)[C@H](Cc1ccccc1)NC(=O)O[C@H]1CCOC1)S(=O)(=O)c1ccc(N)cc1	–	9.08% (inactive)	–
CC[C@H](NC(=O)[C@H](C)NC)C(=O)N1C[C@@H](O)C[C@H]1Cc1c(-c2[nH]c3cc(F)ccc3c2C[C@H]2C[C@H](O)CN2C(=O)[C@H](CC)NC(=O)[C@H](C)NC)[nH]c2cc(F)ccc12	5220 nM (active)	–	–
CCCCn1c(=O)n(Cc2ccccc2F)c(=O)c2[nH]c(Cc3ccc(NC(C)=O)cc3)nc21	–	0.523% (inactive)	–
CON(C)C(=O)N1N=C(c2cc(F)ccc2F)S[C@]1(CCCN)c1ccccc1	5.9 nM (active)	–	–
CC1=C(CC(=O)O)c2cc(F)ccc2C1=Cc1ccc(S(C)=O)cc1 (stereo not given)	–	10.4% (inactive)	–
Cc1ccc(C(=O)N(CCCN)[C@@H](c2oc3cc(Cl)ccc3c(=O)c2Cc2ccccc2)C(C)C)cc1	9.3 nM (active)	–	–
CC1=C[C@@H]2[C@@H]([C@@H](O)C[C@@]3(C)[C@H]2C[C@@H](C)[C@]3(O)C(=O)CO)[C@@]2(C)Cc3cnn(-c4ccccc4)c3C=C12	–	12.2% (inactive)	–
CC1(COc2ccc3c(c2)ncn3-c2ccc3cccc(N4CCC(N)CC4)c3n2)COC1	–	27% (inactive)	–
CCC(=O)OCC(=O)[C@@]1(OC(=O)CC)[C@@H](C)C[C@@H]2[C@H]3CCC4=CC(=O)C=C[C@]4(C)[C@@]3(F)[C@@H](O)C[C@@]21C	–	0.602% (inactive)	–
COc1cc([C@@H]2c3cc4c(cc3[C@@H](O[C@@H]3O[C@@H]5CO[C@@H](C)O[C@@H]5[C@H](O)[C@@H]3O)[C@H]3COC(=O)[C@H]23)OCO4)cc(OC)c1O	5220 nM (active)	–	–
CN1N=C(N)c2cn([C@@H]3O[C@H](COP(=O)(O)O)[C@@H](O)[C@@H]3O)c3ncnc1c23	1850 nM (active)	–	–
CN1CCN(c2ncc(-c3cc(Cl)cc(Cl)c3Cl)c(N)n2)CC1	–	3.3% (inactive)	–
COc1cc(CNC(=O)CCCCC=CC(C)C)ccc1O	–	10.6% (inactive)	–
Cc1cnc(-c2cc(N3CCN(C(=O)CCS(C)(=O)=O)CC3)ncc2Cl)c(C)c1	–	-4.39% (inactive)	–
NC(N)=Nc1nc(CSCCC(N)=NS(N)(=O)=O)cs1	–	22.6% (inactive)	–
O=c1[nH]nc(OCCCc2ccc(Cl)cc2)c(NCc2cccnc2)c1Br	–	-22.1% (inactive)	–
CCC[C@H](Nc1nc(-c2ccc(NC(=O)NCC)c(OC)c2)ncc1C)c1cccnc1	208 nM (active)	–	–
COC(=O)[C@H](c1ccccc1Cl)N1CCc2sccc2C1	–	–	inactive
Cc1ccccc1-n1c(Cn2nc(-c3cccc(O)c3)c3c(N)ncnc32)nc2cccc(C)c2c1=O	–	-5% (inactive)	–

SMILES	Potency	activity change, negative = cytotoxic	outcome
C[C@H](c1ccc(F)cc1CCCC(=O)O)N(c1cc(F)ccc1F)S(=O)(=O)c1ccc(Cl)cc1	–	-0.772% (inactive)	–
Cc1ccc(C(=O)N(CCCN)[C@@H](c2nc3cc(Cl)ccc3c(=O)n2Cc2ccccc2)C(C)C)cc1	67.6 nM (active)	–	–
CCN(CCO)CCCOc1ccc2c(Nc3cc(CC(=O)Nc4cccc(F)c4)[nH]n3)ncnc2c1	–	-12.9% (inactive)	–
CCOC(=O)[C@H](CCc1ccccc1)N[C@@H](C)C(=O)N1CCCC1C(=O)O (stereo not given in full)	11700 nM (active)	–	–
C[C@@H]1[C@H](O)[C@@H](C)C=CC=CC=CC=CC=CC=CC=C[C@H](O[C@@H]2O[C@H](C)[C@H](O)[C@H](N)[C@@H]2O)C[C@@H]2O[C@](O)(C[C@@H](O)C[C@@H](O)[C@H](O)CC[C@@H](O)C[C@@H](O)CC(=O)O[C@H]1C)C[C@H](O)[C@@H]2C(=O)O	–	14.3% (inactive)	–
CC1C(=O)OC2C(O)C34C5CC(C(C)(C)C)C36C(OC(=O)C6O)OC4(C(=O)O5)C12O (stereo not given)	–	2.03% (inactive)	–
CN(C)CC[C@H](CSc1ccccc1)Nc1ccc(S(=O)(=O)NC(=O)c2ccc(N3CCN(Cc4ccccc4-c4ccc(Cl)cc4)CC3)cc2)cc1[N+](=O)[O-]	5850 nM (active)	–	–
C[C@@H]1C[C@H]2[C@@H]3CCC4=CC(=O)C=C[C@]4(C)[C@@]3(F)[C@@H](O)C[C@]2(C)[C@@]1(O)C(=O)CO	–	-15.1% (inactive)	–
CN[C@@H]1CN(c2ccc3c(=O)c(C(=O)O)cn(-c4nccs4)c3n2)C[C@@H]1OC	–	-4.84% [at 29.6 µM] (inactive)	–
CC(C)C[C@@H](C(=O)N[C@H](C(=O)OC1CCCC1)c1ccccc1)[C@H](O)C(=O)NO	5850 nM (active)	–	–
CSc1cccc(Nc2ncc3cc(-c4c(Cl)cccc4Cl)c(=O)n(C)c3n2)c1	2330 nM (active)	–	–
CC(C)n1c(C=C[C@H](O)C[C@H](O)CC(=O)O)c(-c2ccc(F)cc2)c2ccccc21	1040 nM (active)	–	–
Nc1ncnc2c1ncn2[C@@H]1O[C@H](CO)[C@@H](O)[C@@H]1O	9270 nM (active)	–	–
CC(C)CN(C[C@@H](O)[C@H](Cc1ccccc1)NC(=O)O[C@H]1CO[C@H]2OCC[C@H]21)S(=O)(=O)c1ccc(N)cc1	–	6.4% (inactive)	–
CO[C@H]1/C=C\O[C@@]2(C)Oc3c(C)c(O)c4c(O)c(c5c(nc6cc(C)ccn65)c4c3C2=O)NC(=O)C(C)=CC=C[C@H](C)[C@H](O)[C@@H](C)[C@@H](O)[C@@H](C)[C@H](OC(C)=O)[C@H]1C	–	-16.2% (inactive)	–
CCNC(=O)c1noc(-c2cc(C(C)C)c(O)cc2O)c1-c1ccc(CN2CCOCC2)cc1	131 nM (active)	–	–
O=C1NC(=O)C(c2cnc3ccccn23)=C1c1cn2c3c(cccc13)CN(C(=O)N1CCOCC1)CC2	–	-9.66% (inactive)	–
CCC(c1ccc(O)cc1)C(CC)c1ccc(O)cc1 (stereo not given)	–	-11.9% (inactive)	–
C=C1[C@H](n2cnc3c(=O)[nH]c(N)nc32)C[C@H](O)[C@H]1CO	–	–	inactive
COc1cc2ncnc(Nc3cc(Br)c(O)c(Br)c3)c2cc1OC	–	-6.4% (inactive)	–

— PubChem BioAssay (NCATS)
